Where “and” joins values, the source holds several entries; their conditions need not be identical. Equal entries are not always repeated. About 83,000 compounds went through this panel and 20% of them were active in at least one assay; those are over-represented in the sample as a whole.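 A percent growth of 40 corresponds to 60% growth inhibition; 0 means no net growth; -100 means all cells died. Active threshold: below 10.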 Calls of active or inactive are those of the source.
How the values were obtained:
Experiment in all cases: NCI-60 one-dose screen, 48 h (100 = growth as untreated, 0 = no growth, -100 = all killed)
Conditions in all cases: 10 µM unless noted
SR leukemia = tested on: SR leukemia
RPMI-8226 leukemia = tested on: RPMI-8226 leukemia
OVCAR-8 ovarian = tested on: OVCAR-8 ovarian
OVCAR-5 ovarian = tested on: OVCAR-5 ovarian
OVCAR-4 ovarian = tested on: OVCAR-4 ovarian
SK-OV-3 ovarian = tested on: SK-OV-3 ovarian
OVCAR-3 ovarian = tested on: OVCAR-3 ovarian
HS 578T breast = tested on: HS 578T breast
NCI/ADR-RES ovarian = tested on: NCI/ADR-RES ovarian
IGROV1 ovarian = tested on: IGROV1 ovarian

SMILES	growth (SR leukemia)	growth (RPMI-8226 leukemia)	growth (OVCAR-8 ovarian)	growth (OVCAR-5 ovarian)	growth (OVCAR-4 ovarian)	growth (SK-OV-3 ovarian)	growth (OVCAR-3 ovarian)	growth (HS 578T breast)	growth (NCI/ADR-RES ovarian)	growth (IGROV1 ovarian)
N#Cc1c(N)nnn1Cc1cc(=O)oc2ccc(O)cc12	95.3% (inactive)	94.1% (inactive)	100% (inactive)	106% (inactive)	110% (inactive)	112% (inactive)	113% (inactive)	99% (inactive)	111% (inactive)	
CCN(CC)/C([O-])=c1\cccc\c1=C1\N=C(c2ccccc2)N=C1[n+]1ccc(-c2ccccc2)cc1	102% (inactive)	98.4% (inactive)	97.6% (inactive)	87.8% (inactive)	99.5% (inactive)	105% (inactive)	94% (inactive)	109% (inactive)	98.2% (inactive)	
CC(=O)c1nn(-c2ccccc2)/c(=N/N=Cc2cn(-c3ccccc3)nc2-c2cc3ccccc3oc2=O)s1	88.1% (inactive)	102% (inactive)	103% (inactive)	106% (inactive)	104% (inactive)	106% (inactive)	116% (inactive)		107% (inactive)	107% (inactive)
CCCCCCCCCCCCCCCCCCn1cc(COc2ccc(C=O)cc2)nn1	85.6% (inactive)	95.3% (inactive)	102% (inactive)	120% (inactive)	103% (inactive)	91.3% (inactive)	96.8% (inactive)	110% (inactive)	96.4% (inactive)	
CC(=O)N1N=C(c2ccc(F)cc2)CC1c1sc(N(C)Cc2ccccc2)nc1Cl (stereo unspecified)	94.6% (inactive)	75.2% (inactive)	105% (inactive)	109% (inactive)	88.7% (inactive)	101% (inactive)	101% (inactive)	109% (inactive)	92% (inactive)	
NS(=O)(=O)c1ccc(C(=O)N=Nc2c(O)[nH]c3c(F)cccc23)cc1	103% (inactive)	106% (inactive)	96.7% (inactive)	99.8% (inactive)	102% (inactive)	109% (inactive)	117% (inactive)	103% (inactive)	100% (inactive)	
CN(C)CCCn1c2nc(=O)[nH]c(=O)c-2nc2cc(Cl)c(Cl)cc21	83.7% (inactive)	73.6% (inactive)	50% (inactive)	125% (inactive)	81.8% (inactive)	109% (inactive)	-20.9% (active)	106% (inactive)	85.9% (inactive)	
CCCNNC(=O)/C=C/c1ccc(CNCCc2c(C)[nH]c3ccccc23)cc1	20.1% [2.5 µM] (inactive)	16.3% [2.5 µM] (inactive)	10.8% [2.5 µM] (inactive)	1.96% [2.5 µM] (active)	41.6% [2.5 µM] (inactive)	0.0389% [2.5 µM] (active)	19.8% [2.5 µM] (inactive)	35.3% [2.5 µM] (inactive)	50% [2.5 µM] (inactive)	
COCCn1cc(-c2csc(-c3cn(C)c4ccc(F)cc34)n2)c2cccnc21	33.8% (inactive)	67.7% (inactive)	71.3% (inactive)	80.7% (inactive)		92.6% (inactive)	76% (inactive)	63.1% (inactive)	58.6% (inactive)	93.9% (inactive)
CCCCCCCCCCCCCCCC[N+](C)(C)CCN(Cc1ccc(OC)cc1)c1ncccn1	-45.2% (active) and 56.8% (inactive)	27.2% (inactive)	-72.8% (active) and 56.4% (inactive)	-37% (active) and 67.2% (inactive)		14.6% (inactive) and 67.4% (inactive)	-100% (active) and 45.5% (inactive)	-72.9% (active) and 84.5% (inactive)	72.2% (inactive) and 105% (inactive)	-70.4% (active)
O=[N+]([O-])c1ccc2[nH]c3nccc(NCc4cccc(Cl)c4)c3c2c1	50.5% (inactive)	82.9% (inactive)	37.5% (inactive)	86.3% (inactive)		91.9% (inactive)	49.8% (inactive)	17.5% (inactive)	64.4% (inactive)	93.1% (inactive)
Cc1nc(-n2[nH]c(=O)ccc2=O)sc1N=Nc1ccccc1	105% (inactive)	100% (inactive)	103% (inactive)	100% (inactive)		103% (inactive)	114% (inactive)	95.5% (inactive)	108% (inactive)	95.5% (inactive)
O=C(NNc1ccccc1)C1CCCN1 (stereo unspecified)	105% (inactive)	78.7% (inactive)	86.7% (inactive)	69.7% (inactive)	64.5% (inactive)	80.6% (inactive)	88.8% (inactive)	93% (inactive)	84.1% (inactive)	
O=C(Nc1ncc(Cc2cccc(C(F)(F)F)c2)s1)c1ccc2c(c1)OCCO2	6.85% (active)	17.6% (inactive)	23.2% (inactive)	37.1% (inactive)	37.1% (inactive)	35.3% (inactive)	-8.1% (active)		7.71% (active)	
COc1ccc(/C=C(\C#N)c2cc3ccccc3[nH]2)cc1	11.4% (inactive)	14.9% (inactive)	32% (inactive)	42.5% (inactive)		47.7% (inactive)	14.1% (inactive)	22.9% (inactive)	-6.87% (active)	45.7% (inactive)
O=C(CCl)N(O)c1ccc(/C=C/c2ccccc2)cc1	11% (inactive)	72.7% (inactive) and 65.9% (inactive)	63.1% (inactive) and 89.3% (inactive)	109% (inactive) and 119% (inactive)		101% (inactive) and 105% (inactive)	98.7% (inactive) and 81.9% (inactive)	107% (inactive) and 111% (inactive)	86.3% (inactive) and 89.1% (inactive)	70.9% (inactive) and 61.9% (inactive)
N=C(N)c1ccc(-c2ccc(-c3ccc(Cl)c(Cl)c3)s2)cc1	5.08% (active)	-15.6% (active)	-17% (active)	15.2% (inactive)		94.6% (inactive)	-87.9% (active)	94% (inactive)	83.5% (inactive)	-49.5% (active)
CN1CCCc2cc(/C=C3\SC(=S)N(C(Cc4ccc(O)cc4)C(=O)O)C3=O)ccc21 (stereo unspecified)	105% (inactive)	95.8% (inactive)	99.2% (inactive)	101% (inactive)		107% (inactive)	95.5% (inactive)	102% (inactive)	100% (inactive)	102% (inactive)
Cc1ccc(NC(=O)c2ccc(CN3CCN(C)CC3)cc2)cc1Nc1nccc(-c2cccnc2)n1	85.4% (inactive) and -22.5% (active)	87.4% (inactive) and 38.3% (inactive)	91.6% (inactive) and 67.7% (inactive)	123% (inactive) and 97.5% (inactive)		106% (inactive) and 107% (inactive)	110% (inactive) and 84% (inactive)	90.1% (inactive)	101% (inactive) and 91.4% (inactive)	119% (inactive) and 98.3% (inactive)
CN1Cn2c(ccc2C(F)(F)F)C(=O)CS1(=O)=O	109% (inactive)	109% (inactive)	108% (inactive)	96% (inactive)		106% (inactive)	112% (inactive)	106% (inactive)	103% (inactive)	
CCOC(=O)c1ccc(Nc2ncnc3c2cnn3-c2cccc(F)c2)cc1	94.7% (inactive)	99.5% (inactive)	98.3% (inactive)	97.1% (inactive)		120% (inactive)	112% (inactive)	95.9% (inactive)	103% (inactive)	98.7% (inactive)
Clc1nccc2c(-c3csc(-c4c[nH]c5ccc(Br)cc45)n3)c[nH]c12	6.34% (active)	44.9% (inactive)	33.4% (inactive)	60.1% (inactive)		27% (inactive)	62.5% (inactive)	30.7% (inactive)	31.3% (inactive)	44.3% (inactive)

— PubChem BioAssay (NCI)
